Several values for one entry are separate records, joined by “and”; a condition that tells them apart may be missing. Identical values can stand only once. Records with an inconclusive call do not appear. Activity calls are given as the source filed them. Rule for the calls: active = hit-call score of the fitted dose curve at least 0.9, where 1 is the maximum; inconclusive = response in the unintended direction; inactive = score below 0.9.

This assay can be described thus: TOX21_p53_BLA_p2_viability: Viability Assessment in the Tox21 HCT-116 p53 Agonism Beta-lactamase Assay, Phase 2 (AID 2283591).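 Note: compound exposure lasted 16 h at 37 °C; actives lower the ATP signal meaning cytotoxicity.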 The text has this: TOX21_p53_BLA_p2 is a cell-based, single-readout assay that uses HCT116, a human intestinal cell line, […] in a 1536-well plate.TOX21_p53_BLA_p2_viability is an assay readout measuring cellular ATP content and detected with CellTiter-Glo Luciferase-coupled ATP quantitation.TOX21_p53_BLA_p2_viability used a type of viability reporter where loss-of-signal activity can be used to understand changes in the cell viability. Furthermore, this assay endpoint can be referred to as a secondary readout, because this assay has produced multiple assay endpoints where this one serves a viability function. To generalize the intended target to other relatable targets, this assay endpoint is annotated to the cell cycle intended target family, where the subfamily is cytotoxicity.
Thawing Method: Place 14 mL of pre-warmed thaw medium into a 15 mL of conical tub. Remove the vial of cells to be thawed from liquid nitrogen and thaw rapidly by placing at 37C in a water bath with gentle agitation for 1-2 minutes. Decontaminate the vial by wiping with 70% ethanol before opening in a biological safety cabinet. Transfer the vial contents drop-wise into 14 mL of thaw medium in a sterile 15-mL conical tub. Centrifuge cells at 900 rpm for 4 minutes and resuspend in thaw medium. Transfer contents to the T75 tissue culture flask containing Thaw Medium and place flask in a humidified 37C/5% CO2 incubator. Switch to growth medium at first passage.Propagation Method: Aspirate medium, rinse once in DPBS, add 0.25% Trypsin/EDTA and swirl to coat the cell evenly. Add an equal volume of Growth Medium to inactivate Trypsin after 2-3 minutes incubation at 37C. Centrifuge cells at 900 rpm for 4 minutes and resuspend in growth medium. Cell should be passage or fed at least twice a week.Assay Protocol: Harvest cells from culture in growth medium and resuspend in assay medium. 2.2 Dispense 4000 cells/5 uL/well into 1536-well black/clear bottom plates using a Multidrop dispenser. After the cells were incubated at 37C for 5 hours, 23 nL of compounds dissolved in DMSO were transferred to the assay plate by a PinTool resulting in a 217-fold dilution. Incubate the plates for 16 hours at 37C, 5% CO2. Add 1 uL of 6X LiveBLAzer FRET B/G (CCF4-AM) Substrate Mixture to each well using a BioRAPTR dispenser and incubate the plates at room temperature for 2 hours. Measure fluorescence intensity at 460 and 530 nm emission and 405 nm excitation by an Envision detector. Data is expressed as the ratio of 460nm/530nm emissions. Add 4 uL of Cell-titer Glo to each well using BioRAPTR and incubate the plates at room temperature for […]. For cell viability readout that measures cytotoxicity, 4 ul/well of CellTiter-Glo reagent was added into the assay plates using a Flying Reagent Dispenser. After 30 min incubation at room temperature, the luminescence intensity in the plates was measured using a ViewLux plate reader.
Take `C=CCOC(=O)CC(C)C`: the compound was classed as inactive.

On to `O=S(=O)(O)c1ccc(Cl)cc1`, for which the result was inactive.

`CN(N=O)C(=O)N[C@@H]1[C@@H](O)[C@H](O)[C@@H](CO)O[C@@H]1O`: the result was inactive.

A word on the AC50: it is the concentration giving half of the maximal activity seen. Regarding `Cc1cc(O)c(C(C)(C)C)cc1C(C)(C)C`, the AC50 was 40.6 µM (active).

`CCC(Cc1c(I)cc(I)c(N)c1I)C(=O)O` (centres undefined): the outcome was inactive.

Regarding `CC(C)CCCC(C)CCO` (centres undefined), the outcome was inactive.

With `CCC/C=C/CO`, the call was inactive.

Consider `O=C1C=CC(=O)N1c1ccccc1`, for which the AC50 was 69.7 µM (active).

Turning to `Cc1cc(=O)[nH]c(C(C)C)n1`, the compound was classed as inactive.

For the compound `CCCCCCCCn1sc(Cl)c(Cl)c1=O`, the AC50 was 85.9 µM (active).

Consider `CCCCC(CC)COC(=O)c1ccc(N(C)C)cc1` (centres undefined), for which the compound was classed as inactive.

On to `CC(O)C#CC(C)O` (centres undefined), for which the call was inactive.

Take `CCOC(=O)CCC(C)=O`: the compound was called inactive.

Take `Brc1nc2ccccc2s1`: the result was inactive.

On to `O=C(c1ccccc1)c1ccc(O)cc1O`, for which the result was inactive.

`CCCCCC/C=C/CCCCCCCC(=O)O`: the call was inactive.

On to `CCc1cc(Cc2cc(CC)c(N)c(CC)c2)cc(CC)c1N`, for which the outcome was inactive.

As to `C[C@]12CC[C@H]3C(=CCc4cc(O)ccc43)[C@@H]1CCC2=O`, the outcome was inactive.

Take `CC(=O)CCC(C)C`: the outcome was inactive.

As to `CC(C)CC=C(C=O)c1ccccc1`, the compound was called inactive.

As for `Cc1ccc([N+](=O)[O-])c(C)c1`, the result was inactive.

In the case of `CCN=c1cc2oc3cc(NCC)c(C)cc3c(-c3ccccc3C(=O)OCC)c-2cc1C`, the half-maximal activity concentration (AC50) was 38.3 µM (active) and 45.9 µM (active).

On to `CC(C)OC=O`, for which the compound was classed as inactive.

On to `CCC(=O)OC(C)c1ccccc1` (centres undefined), for which the call was inactive.

On to `CO[Si](CCCOCC1CO1)(OC)OC` (centres undefined), for which the outcome was inactive.

With `CSc1ccc(Cl)cc1`, the call was inactive.

For `O=C1c2c(O)ccc(Nc3ccc(CCO)cc3)c2C(=O)c2c([N+](=O)[O-])ccc(O)c21`, the compound was classed as inactive.

`Cc1ccc(O)c(-n2nc3ccccc3n2)c1`: the compound was called inactive.

`CCCCCCCC/C=C\CCCCCCCC(=O)N(C)CC(=O)O`: the half-maximal activity concentration (AC50) is 37.1 µM (active).

With `Cc1ccc2c(c1)OCC(=O)CO2`, the outcome was inactive.

In the case of `O=C1C=CC(=O)N1c1ccc(Cc2ccc(N3C(=O)C=CC3=O)cc2)cc1`, the half-maximal activity concentration (AC50) was 71 µM (active).

Turning to `CC(C)(C)C(=O)C1C(=O)c2ccccc2C1=O`, the outcome was inactive.

Turning to `OCC1CCCO1` (centres undefined), the compound was called inactive.

For `CCN=C1C=CC(=C(c2ccc(N(CC)CC)cc2)c2ccc(N(CC)CC)cc2)c2ccccc21`, the half-maximal activity concentration (AC50) is 60.4 µM (active).

For the origin of these results see PubChem BioAssay (EPA / NIEHS).
